# From PubChem BioAssay (NCATS)
# Where “and” joins values, the source holds several entries; their conditions need not be identical. Equal entries are not always repeated. Results filed as inconclusive are left out. Entries that show only a call come without a potency. The source holds several records for some structures; these can differ, active in one and inactive in another. Calls of active or inactive are those of the source. Unless noted, calls come from the whole dose curve; as a rule, active = well fitted curve in the direction sought with a large enough effect; inconclusive = small, poorly fitted or top-dose-only effect, or another doubt; inactive = no such curve, though single readings can be large; an effect the other way counts as inactive or inconclusive.
# How the values were obtained:
# [1] = KB-8-5-11 P-gp reporter qHTS against the NCATS DSHEA and TCM libraries (AID 1919977)
# Method in brief: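 P-gp-overexpressing KB-8-5-11 cells were screened in colchicine-free medium at 500 cells/well, as a titration series. Cells were exposed for 72 h at 37C. Viability was read by CellTiter-Glo luminescence after 30 min at room temperature.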
# [2] = target: Cytochrome P450 3A4 (Homo sapiens) (UniProt P08684); test: qHTS Assay for Inhibitors and Substrates of Cytochrome P450 3A4 (AID 884); note: nearly all actives have a fitted effect of over 50% in size; note: potency is the fitted concentration of half-maximal effect; for activity change, negative = inhibition: series mostly up to about 57 µM
# Cytochrome P450 3A4 (Homo sapiens), sequence (P08684 whole entry, looked up): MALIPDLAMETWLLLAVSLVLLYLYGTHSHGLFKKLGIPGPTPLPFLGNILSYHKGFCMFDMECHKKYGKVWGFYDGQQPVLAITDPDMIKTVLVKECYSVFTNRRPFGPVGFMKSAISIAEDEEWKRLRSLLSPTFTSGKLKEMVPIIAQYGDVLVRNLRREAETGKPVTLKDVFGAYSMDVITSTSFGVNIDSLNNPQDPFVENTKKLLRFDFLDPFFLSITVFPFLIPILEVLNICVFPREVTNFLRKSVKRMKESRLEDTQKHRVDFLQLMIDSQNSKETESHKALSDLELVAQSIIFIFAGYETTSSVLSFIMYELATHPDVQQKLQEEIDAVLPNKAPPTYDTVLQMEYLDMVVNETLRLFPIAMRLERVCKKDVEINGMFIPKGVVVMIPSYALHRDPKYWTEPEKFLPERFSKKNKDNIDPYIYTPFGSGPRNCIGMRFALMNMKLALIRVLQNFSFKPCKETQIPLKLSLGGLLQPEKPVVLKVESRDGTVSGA
# Method in brief: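 Luminescent readout of luciferin produced by CYP3A4 (20 nM) dealkylation of Luciferin-PPXE, 25 uM (its KM). NADPH-driven reaction ran 60 min at RT after 10 min compound preincubation; data scaled to 57 uM ketoconazole as 100% inhibition.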
# [3] = Cellular Toxicity (caspase-3) HUV-EC-C (AID 656)
# Method in brief: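 HUV-EC-C cells (1000/well) in complete medium, compound-treated 16 h at 37 °C; caspase-3/7 activity read by Caspase-Glo 3/7 luminescence. Normalized to DMSO (basal) and 100 uM tamoxifen (100%); AC50 from Hill-equation concentration-response fits.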
# [4] = Cell Viability - LYMP2-003 (AID 965);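 note: cells exposed to compounds for 24 h before reading; nearly all actives have a fitted effect of over 50% in size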
# Method in brief: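 Human lymphoblastoid LYMP2-003 cells, 2500/well, exposed to compounds for 24 h at 37 C in complete medium. Viability read as intracellular ATP by CellTiter-Glo luminescence; AC50 from Hill-equation fits of qHTS concentration-response data.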
# [5] = Cell Viability - LYMP2-015 (AID 971); note: nearly all actives have a fitted effect of over 55% in size
# Method in brief: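 AC50 values reflect Hill-model fits of ATP-based luminescence (CellTiter-Glo) from a human lymphoblastoid line, 2500 cells/well, treated 24 hr at 37 C.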
# [6] = Cell Viability - LYMP1-002 - Assay at 40 hr (AID 994); note: nearly all actives have a fitted effect of over 60% in size
# Method in brief: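 Concentration-dependent ATP loss after 40 hr treatment at 37 C defined toxicity; AC50 values were obtained by fitting the standard Hill equation.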
# [7] = target: Bile acid receptor (Homo sapiens) (UniProt Q96RI1); test: qHTS assay for small molecule antagonists of farnesoid X receptor signaling (AID 588526; calls by dose curve)
# Bile acid receptor (Homo sapiens), sequence (Q96RI1 whole entry, looked up): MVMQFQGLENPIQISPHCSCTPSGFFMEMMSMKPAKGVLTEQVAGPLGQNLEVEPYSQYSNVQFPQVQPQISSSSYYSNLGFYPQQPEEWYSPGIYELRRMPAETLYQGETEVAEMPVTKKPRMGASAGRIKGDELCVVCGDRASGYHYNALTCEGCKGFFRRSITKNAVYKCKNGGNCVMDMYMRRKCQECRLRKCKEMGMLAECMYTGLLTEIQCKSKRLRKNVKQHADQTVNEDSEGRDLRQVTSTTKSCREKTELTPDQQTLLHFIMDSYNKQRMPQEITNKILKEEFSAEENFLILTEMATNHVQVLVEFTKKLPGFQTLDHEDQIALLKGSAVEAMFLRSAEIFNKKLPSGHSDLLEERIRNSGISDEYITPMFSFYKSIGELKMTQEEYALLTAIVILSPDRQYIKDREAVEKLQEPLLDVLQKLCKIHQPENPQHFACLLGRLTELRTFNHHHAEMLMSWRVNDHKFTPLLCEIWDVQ
# Method in brief: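 Beta-lactamase reporter antagonist mode: HEK293T FXR-UAS-bla cells, titrated compound, CDCA stimulation, 16 h 37 C, CCF4 dye 2 h RT. Data normalized to CDCA 50 uM and DMSO; Hill-fit IC50.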
# [8] = target: Glucocorticoid receptor (Homo sapiens) (UniProt P04150); test: qHTS assay for small molecule agonists of glucocorticoid receptor signaling (AID 588532; active = well fitted curve in the direction sought with a large enough effect in the signal ratio, with a control signal flat; the % refers to the signal ratio); details: HeLa MMTV-bla, beta-lactamase ratio, agonist, 18 h; stronger effect = higher value; percent of dexamethasone control, DMSO zero
# Glucocorticoid receptor (Homo sapiens), sequence (P04150 whole entry, looked up): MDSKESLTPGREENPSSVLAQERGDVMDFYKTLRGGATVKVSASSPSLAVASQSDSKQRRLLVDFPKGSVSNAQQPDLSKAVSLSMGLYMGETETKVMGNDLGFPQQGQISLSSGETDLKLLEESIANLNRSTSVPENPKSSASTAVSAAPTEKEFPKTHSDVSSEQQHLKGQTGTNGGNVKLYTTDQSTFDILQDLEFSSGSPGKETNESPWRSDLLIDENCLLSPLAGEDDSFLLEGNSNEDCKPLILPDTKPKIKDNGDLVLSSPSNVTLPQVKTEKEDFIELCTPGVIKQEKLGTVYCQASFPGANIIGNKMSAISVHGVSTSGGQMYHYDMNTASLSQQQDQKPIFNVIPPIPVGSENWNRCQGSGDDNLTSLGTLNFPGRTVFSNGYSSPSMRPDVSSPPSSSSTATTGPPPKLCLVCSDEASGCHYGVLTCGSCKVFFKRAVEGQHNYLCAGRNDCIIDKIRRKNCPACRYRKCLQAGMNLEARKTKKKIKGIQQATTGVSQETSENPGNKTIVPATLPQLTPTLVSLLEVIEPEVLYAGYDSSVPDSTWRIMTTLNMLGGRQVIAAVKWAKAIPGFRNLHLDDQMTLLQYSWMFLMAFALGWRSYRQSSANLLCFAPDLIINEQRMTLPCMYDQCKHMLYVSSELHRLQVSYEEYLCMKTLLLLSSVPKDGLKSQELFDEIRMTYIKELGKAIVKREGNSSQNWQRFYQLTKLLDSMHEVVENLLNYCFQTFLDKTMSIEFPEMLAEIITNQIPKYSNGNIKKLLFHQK
# Method in brief: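 Quantitative HTS using CellSensor MMTV-bla HeLa cells in charcoal/dextran-treated serum; compounds tested up to 92 uM. After 18 h at 37 C, CCF4 dye reported reporter induction.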
# [9] = qHTS assay for small molecule antagonists of peroxisome proliferator-activated receptor delta signaling (AID 588535; active = well fitted inhibition curve with a large enough effect in the signal ratio, with a control signal flat, not every such curve was filed as active; the % refers to the signal ratio;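 for max response: cells co-treated with a PPAR-delta agonist as stimulator during compound exposure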); details: HEK293T PPARd-UAS-bla, beta-lactamase FRET ratio, 18 h; 460 nm channel
# Method in brief: (§1)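 Antagonist-mode qHTS using GeneBLAzer PPAR-delta-UAS-bla HEK293T cells; compound exposure 18 hrs at 37 C over a titration. Ratiometric CCF4 fluorescence at 460/530 nm; concentration-response points fitted to the Hill equation.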
# [10] = target: Peroxisome proliferator-activated receptor delta (Homo sapiens) (UniProt Q03181); test: as above
# Peroxisome proliferator-activated receptor delta (Homo sapiens), sequence (Q03181 whole entry, looked up): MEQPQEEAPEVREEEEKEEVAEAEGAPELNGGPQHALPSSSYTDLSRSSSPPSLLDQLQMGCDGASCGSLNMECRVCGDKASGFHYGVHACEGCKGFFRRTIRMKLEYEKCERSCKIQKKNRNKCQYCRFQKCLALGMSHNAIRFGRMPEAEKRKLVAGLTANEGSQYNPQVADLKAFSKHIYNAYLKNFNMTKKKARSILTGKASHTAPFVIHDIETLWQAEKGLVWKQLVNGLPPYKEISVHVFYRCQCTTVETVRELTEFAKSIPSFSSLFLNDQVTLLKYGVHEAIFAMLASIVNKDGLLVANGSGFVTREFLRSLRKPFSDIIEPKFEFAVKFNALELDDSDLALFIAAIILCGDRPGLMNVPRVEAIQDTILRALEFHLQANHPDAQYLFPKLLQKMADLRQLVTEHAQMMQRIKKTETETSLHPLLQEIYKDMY
# Method in brief: as §1
# [11] = target: Peroxisome proliferator-activated receptor gamma (Homo sapiens) (UniProt P37231); test: qHTS assay for small molecule antagonists of peroxisome proliferator-activated receptor gamma signaling (AID 588537; active = well fitted inhibition curve with a large enough effect in the signal ratio, with a control signal flat, not every such curve was filed as active; the % refers to the signal ratio;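 note: reporter cells co-stimulated with 50 nM rosiglitazone agonist during compound treatment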)
# Peroxisome proliferator-activated receptor gamma (Homo sapiens), sequence (P37231 whole entry, looked up): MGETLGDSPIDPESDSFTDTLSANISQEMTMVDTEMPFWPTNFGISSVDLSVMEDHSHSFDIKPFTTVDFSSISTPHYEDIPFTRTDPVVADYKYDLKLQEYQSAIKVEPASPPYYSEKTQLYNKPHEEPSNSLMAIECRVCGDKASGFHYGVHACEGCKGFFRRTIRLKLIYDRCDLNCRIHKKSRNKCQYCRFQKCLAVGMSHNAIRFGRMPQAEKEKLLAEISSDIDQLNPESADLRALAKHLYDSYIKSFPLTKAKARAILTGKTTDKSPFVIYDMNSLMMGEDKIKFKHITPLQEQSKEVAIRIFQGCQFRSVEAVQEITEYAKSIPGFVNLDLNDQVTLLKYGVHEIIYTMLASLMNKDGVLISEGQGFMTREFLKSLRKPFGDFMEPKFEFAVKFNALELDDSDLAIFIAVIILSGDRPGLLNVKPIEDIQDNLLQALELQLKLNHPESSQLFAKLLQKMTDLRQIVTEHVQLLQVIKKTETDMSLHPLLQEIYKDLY
# Method in brief: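 Cell-based beta-lactamase assay; GW9662 served as the antagonist control. Stimulation used rosiglitazone, final 50 nM, 16 h, 37 C.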
# [12] = qHTS assay for small molecule agonists of the antioxidant response element (ARE) signaling pathway (AID 651741; active = well fitted activation curve with a large enough effect in the signal ratio; the % refers to the signal ratio; note: potency is the fitted concentration of half-maximal effect)
# Method in brief: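 Agonist activity is measured as ARE-driven beta-lactamase expression in a stable HepG2 reporter line, using 16 h compound treatment at 37 C and a FRET substrate fluorescence readout after 2 h.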
# [13] = qHTS assay for small molecule activators of the p53 signaling pathway (AID 651743; active = well fitted activation curve with a large enough effect in the signal ratio, not every such curve was filed as active; the % refers to the signal ratio; note: series mostly up to about 92 µM); details: HCT-116 p53RE-bla, beta-lactamase FRET ratio, 16 h; activation: stronger effect = higher value
# Method in brief: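 A beta-lactamase reporter under p53 response element control, stably carried by HCT-116 cells, reported pathway activation. Test compounds were applied for 16 hours at 37 C, and fluorescence was measured 2 hours after adding the B/G FRET substrate.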
# [14] = qHTS assay for small molecule activators of the nuclear factor-kappa B (NF-kB) signaling pathway (AID 651749; active = well fitted activation curve with a large enough effect in the signal ratio; the % refers to the signal ratio; note: series mostly up to about 77 µM); details: NF-kB-bla ME-180 cells, beta-lactamase FRET ratio, 16 h; activation: stronger effect = higher value
# Method in brief: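 FRET-based beta-lactamase detection in ME-180 cells reports NF-kB response-element-driven transcription following overnight (16 hr) compound treatment.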
compound,measurement,setting,value
O=C(O[C@@H]1Cc2c(O)cc(O)cc2O[C@@H]1c1ccc(O)c(O)c1)c1cc(O)c(O)c(O)c1,Potency,[1],inactive
O=C(/C=C/c1ccc(O)c(O)c1)OC1[C@H](O)CC(O)(C(=O)O)C[C@@H]1O (stereo partly drawn),Potency,[1],inactive
O=C(/C=C/c1ccc(O)c(O)c1)O[C@H]1[C@H](O)C[C@](O)(C(=O)O)C[C@H]1OC(=O)/C=C/c1ccc(O)c(O)c1,Potency,[1],inactive
O=C(/C=C/c1ccc(O)c(O)c1)O[C@@H]1CC(C(=O)O)=C[C@@H](O)[C@H]1O,Potency,[1],inactive
COc1ccc2ccc(=O)oc2c1,Potency,[1],inactive
C=C1C[C@@]23CC[C@H]4[C@](C)(CCC[C@]4(C)C(=O)O[C@@H]4O[C@H](CO)[C@@H](O)[C@H](O)[C@H]4O)[C@@H]2CC[C@]1(O[C@H]1O[C@@H](CO)[C@H](O)[C@@H](O)[C@@H]1O)C3,Potency,[1],inactive
Oc1cccc(O)c1O,Potency,[1],inactive
CCC(/C=C/[C@@H](C)[C@H]1CCC2C3CC=C4C[C@@H](O)CC[C@]4(C)C3CC[C@@]21C)C(C)C (stereo partly drawn),Potency,[1],inactive
O=C(OCC1=C[C@@H](O)[C@@H]2C=CO[C@@H](O[C@@H]3O[C@H](CO)[C@@H](O)[C@H](O)[C@H]3O)[C@H]12)c1ccc(O)cc1,Potency,[1],inactive
Oc1cc(O)c2c(c1)O[C@@H](c1cc(O)c(O)c(O)c1)[C@H](O)C2,Potency,[1],inactive
C=C1CC[C@H](O)C/C1=C\C=C1/CCC[C@]2(C)[C@@H]([C@H](C)CC[C@H](C)C(C)C)CC[C@@H]12,Potency,[1],inactive
CCCCCCCCC[C@@H](O)CC(=O)CCc1ccc(O)c(OC)c1,Potency,[1],inactive
O=C(OC[C@H]1O[C@@H](OC(=O)c2cc(O)c(O)c(O)c2)[C@H](OC(=O)c2cc(O)c(O)c(O)c2)[C@@H](OC(=O)c2cc(O)c(O)c(O)c2)[C@@H]1OC(=O)c1cc(O)c(O)c(O)c1)c1cc(O)c(O)c(O)c1,Potency,[1],inactive
CC(C)=CCC[C@](C)(O[C@@H]1O[C@H](CO[C@@H]2O[C@H](CO)[C@@H](O)[C@H](O)[C@H]2O)[C@@H](O)[C@H](O)[C@H]1O)C1CC[C@]2(C)[C@@H]1[C@H](O)CC1[C@@]3(C)CC[C@H](O[C@@H]4O[C@H](CO)[C@@H](O)[C@H](O)[C@H]4O[C@@H]4O[C@H](CO)[C@@H](O)[C@H](O)[C@H]4O)C(C)(C)[C@@H]3CC[C@]12C (stereo partly drawn),"activity change, negative = inhibition",[1],14.6% [at 5.42 µM] (inactive)
CC(=O)O[C@H]1[C@H](O[C@H]2CC[C@]34C[C@]35CC[C@]3(C)[C@@H]([C@@]6(C)CC[C@@H](C(C)(C)O)O6)[C@@H](O)C[C@@]3(C)[C@@H]5C[C@H](O[C@@H]3O[C@H](CO)[C@@H](O)[C@H](O)[C@H]3O)[C@H]4C2(C)C)OC[C@@H](O)[C@@H]1O,Potency,[1],inactive
C=C1C[C@@]23CC[C@H]4[C@@](C)(CCC[C@@]4(C)C(=O)O[C@@H]4O[C@H](CO)[C@@H](O)[C@H](O)[C@H]4O)[C@@H]2CC[C@]1(O[C@@H]1O[C@H](CO)[C@@H](O)[C@H](O[C@@H]2O[C@H](CO)[C@@H](O)[C@H](O)[C@H]2O)[C@H]1O[C@@H]1O[C@@H](C)[C@H](O)[C@@H](O)[C@H]1O)C3,Potency,[1],inactive
COc1cc(/C=C/c2ccccc2)oc(=O)c1,Potency,[1],inactive
O[C@@H]1[C@@H](O)[C@H](OC/C=C/c2ccccc2)O[C@H](CO[C@@H]2OC[C@H](O)[C@H](O)[C@H]2O)[C@H]1O,Potency,[1],inactive
C[C@@H]1CC[C@]2(C)CC[C@]3(C)C(=CC(=O)C4[C@@]5(C)CC[C@@H](O)[C@](C)(C(=O)O)C5CC[C@]43C)C2[C@H]1C (stereo partly drawn),Potency,[1],inactive
O=c1ccc2ccc(O)cc2o1,Potency,[1],inactive
C=C[C@](C)(O)CCC=C(C)C,Potency,[1],inactive
C=C(C)C1CC=C(C)C(O)C1 (stereo not drawn),Potency,[1],inactive
COc1cc(OC)c(/C=C2/C(=O)Nc3ccccc32)c(OC)c1,Potency,[2],2.51 µM (active)
C[C@@]12CC[C@@H]3[C@@](CC[C@H]4[C@@]3(C)CCC[C@@]4(C)C(=O)O)(CC1=O)C2,Potency,[1],inactive
CC(C)=CCC[C@](C)(OC1OC(COC2OCC(O)C(O)C2O)C(O)C(O)C1O)[C@H]1CC[C@]2(C)[C@@H]1[C@H](O)C[C@@H]1[C@@]3(C)CC[C@H](OC4OC(CO)C(O)C(O)C4OC4OC(CO)C(O)C(O)C4O)C(C)(C)[C@@H]3CC[C@]12C (stereo partly drawn),Potency,[1],inactive
c1ccc(-c2ccccc2)cc1,outcome,[3],inactive
same,Potency,[2],inactive
same,Potency,[4],inactive
same,Potency,[5],inactive
same,Potency,[6],inactive
same,outcome,[7],inactive
same,activation,[8],-0.478% (inactive) and -3.49% (inactive)
same,max response,[9],-1.97% and 13.4%
same,Potency,[10],inactive
same,Potency,[11],inactive
same,Potency,[12],inactive and 54.5 µM (active)
same,activation,[13],2.71% (inactive) and -2.97% (inactive)
same,activation,[14],0.41% (inactive) and 0.224% (inactive)
